{"source": "PubChem BioAssay (EPA / NIEHS)", "note": "Active and inactive are the calls of the source. The calls were made as follows: active = hit-call score of the fitted dose curve at least 0.9, where 1 is the maximum; inactive = score below 0.9."}
{"test": "IUF_NPC1_viability_72hr: Viability Assessment at 72 hours in the Leibniz Research Institute for Environmental Medicine (IUF) Neural Progenitor Cell Proliferation Assay (NPC1) (AID 2284209)", "in_short": "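Spheres of primary human neural progenitors were plated singly in proliferation medium and treated for 72 h. Mitochondrial reduction of resazurin was then measured by fluorescence and analysed against DMSO controls.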"}
{"smiles": "BrC1CC(Br)CC(Br)CC(Br)CC(Br)CC(Br)C1", "note": "(centres undefined)", "outcome": "inactive"}
{"smiles": "CC(CNC(=S)[S-])NC(=S)[S-].[Zn+2]", "note": "(centres undefined)", "outcome": "inactive"}
{"smiles": "CC(=O)N[C@@H](CC(=O)O)C(=O)O", "outcome": "inactive"}
{"smiles": "CC(C)c1nn(C(=O)NC(C)(C)C)c(=O)n1N", "outcome": "inactive"}
{"smiles": "Cc1[nH]n(C)c(=O)c1C(=O)c1ccc(C(F)(F)F)cc1S(C)(=O)=O", "outcome": "inactive"}
{"smiles": "CCCCOCCOP(=O)(O)OCCOCCCC", "AC50": "2.46 µM (active)"}
{"smiles": "F", "AC50": "2640 µM (active)"}
{"smiles": "CCCCCC(C)(CC)C(=O)NC", "note": "(centres undefined)", "outcome": "inactive"}
{"smiles": "C[C@@H]1CCO[C@H]2Cn3cc(C(=O)NCc4ccc(F)cc4F)c(=O)c(O)c3C(=O)N12", "outcome": "inactive"}
{"smiles": "CN(C)CCCn1cc(C2=C(c3c[nH]c4ccccc34)C(=O)NC2=O)c2ccccc21", "outcome": "inactive"}
{"smiles": "CCCCCC=C(C)C(CC)CCO", "note": "(centres undefined)", "outcome": "inactive"}
{"smiles": "CCc1ccccc1", "outcome": "inactive"}
{"smiles": "C[C@@H]1CC[C@@H](C(C)(C)O)[C@H](O)C1", "outcome": "inactive"}
{"smiles": "CC(C)O", "outcome": "inactive"}
{"smiles": "CC(=O)OC/N=[N+](\\C)[O-]", "AC50": "1150 µM (active)"}
{"test": "CCTE_Mundy_HCI_Cortical_Synap_Neur_Matur_NeuriteSpotCountPerNeuriteLength: CCTE's Synaptogenesis and Neurite Maturation Assay in rat cortical cells for Neurite Spot Count per Neurite Length, Mundy Lab (AID 2284210)", "in_short": "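Neurite-associated synapse density (synaptophysin puncta per unit neurite length) is measured by fluorescence high-content imaging in rat cortical cultures treated from DIV 7 and fixed at DIV 12, with DMSO as negative control.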"}
{"smiles": "BrC1CC(Br)CC(Br)CC(Br)CC(Br)CC(Br)C1", "note": "(centres undefined)", "AC50": "3.49 µM (active)"}
{"smiles": "CC(CNC(=S)[S-])NC(=S)[S-].[Zn+2]", "note": "(centres undefined)", "outcome": "inactive"}
{"smiles": "CC(=O)N[C@@H](CC(=O)O)C(=O)O", "outcome": "inactive"}
{"smiles": "CC(C)c1nn(C(=O)NC(C)(C)C)c(=O)n1N", "outcome": "inactive"}
{"smiles": "Cc1[nH]n(C)c(=O)c1C(=O)c1ccc(C(F)(F)F)cc1S(C)(=O)=O", "outcome": "inactive"}
{"smiles": "F", "outcome": "inactive"}
{"smiles": "[O]=[V]([OH])([OH])[OH]", "AC50": "40.2 µM (active)"}
{"smiles": "CCCCCC(C)(CC)C(=O)NC", "note": "(centres undefined)", "outcome": "inactive"}
{"smiles": "C[C@@H]1CCO[C@H]2Cn3cc(C(=O)NCc4ccc(F)cc4F)c(=O)c(O)c3C(=O)N12", "AC50": "7.38 µM (active)"}
{"smiles": "CN(C)CCCn1cc(C2=C(c3c[nH]c4ccccc34)C(=O)NC2=O)c2ccccc21", "outcome": "inactive"}
{"smiles": "CCCCCC=C(C)C(CC)CCO", "note": "(centres undefined)", "outcome": "inactive"}
{"smiles": "CCc1ccccc1", "outcome": "inactive"}
{"smiles": "C[C@@H]1CC[C@@H](C(C)(C)O)[C@H](O)C1", "outcome": "inactive"}
{"smiles": "CC(C)O", "outcome": "inactive"}
{"test": "CCTE_Mundy_HCI_Cortical_Synap_Neur_Matur_BPCount: CCTE's Synaptogenesis and Neurite Maturation Assay in rat cortical cells for Branch Point Count, Mundy Lab (AID 2284211)", "in_short": "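HCI read-out of branch points from MAP2/synaptophysin/Hoechst immunofluorescence; rat cortical cultures, AraC DIV 5, dosing DIV 7, fixed DIV 12; fit in positive direction vs DMSO baseline.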"}
{"smiles": "BrC1CC(Br)CC(Br)CC(Br)CC(Br)CC(Br)C1", "note": "(centres undefined)", "AC50": "3.17 µM (active)"}
{"smiles": "CC(CNC(=S)[S-])NC(=S)[S-].[Zn+2]", "note": "(centres undefined)", "AC50": "50 µM (active)"}
{"smiles": "CC(=O)N[C@@H](CC(=O)O)C(=O)O", "outcome": "inactive"}
{"smiles": "CC(C)c1nn(C(=O)NC(C)(C)C)c(=O)n1N", "outcome": "inactive"}
{"smiles": "Cc1[nH]n(C)c(=O)c1C(=O)c1ccc(C(F)(F)F)cc1S(C)(=O)=O", "outcome": "inactive"}
{"smiles": "F", "outcome": "inactive"}
{"smiles": "[O]=[V]([OH])([OH])[OH]", "AC50": "12.2 µM (active)"}
{"smiles": "CCCCCC(C)(CC)C(=O)NC", "note": "(centres undefined)", "outcome": "inactive"}
{"smiles": "C[C@@H]1CCO[C@H]2Cn3cc(C(=O)NCc4ccc(F)cc4F)c(=O)c(O)c3C(=O)N12", "AC50": "1.14 µM (active)"}
{"smiles": "CCCCCC=C(C)C(CC)CCO", "note": "(centres undefined)", "outcome": "inactive"}
{"smiles": "CCc1ccccc1", "outcome": "inactive"}
{"smiles": "C[C@@H]1CC[C@@H](C(C)(C)O)[C@H](O)C1", "outcome": "inactive"}
{"smiles": "CC(C)O", "outcome": "inactive"}
{"test": "CCTE_Mundy_HCI_Cortical_NOG_NeuriteCount: CCTE's Neurite Outgrowth Assay in rat cortical cells for Neurite Count, Mundy Lab (AID 2284212);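 also: cells fixed about two days after chemical exposure began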", "in_short": "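Rat cortical primary cells; compound added 2 h post-plating, 1/10 dilution of working solution. Anti-betaIII-tubulin/AF488 ICC; ArrayScan neurite count vs DMSO.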"}
{"smiles": "BrC1CC(Br)CC(Br)CC(Br)CC(Br)CC(Br)C1", "note": "(centres undefined)", "AC50": "8.41 µM (active)"}
{"smiles": "CC(CNC(=S)[S-])NC(=S)[S-].[Zn+2]", "note": "(centres undefined)", "AC50": "31.5 µM (active)"}
{"smiles": "CC(=O)N[C@@H](CC(=O)O)C(=O)O", "outcome": "inactive"}
{"smiles": "CC(C)c1nn(C(=O)NC(C)(C)C)c(=O)n1N", "outcome": "inactive"}
{"smiles": "Cc1[nH]n(C)c(=O)c1C(=O)c1ccc(C(F)(F)F)cc1S(C)(=O)=O", "outcome": "inactive"}
{"smiles": "F", "outcome": "inactive"}
{"smiles": "CCN(CC)CCCC(C)Nc1nc(C)cc(Nc2ccc3nc(C)cc(N)c3c2)n1", "note": "(centres undefined)", "outcome": "inactive"}
{"smiles": "CCCCCC(C)(CC)C(=O)NC", "note": "(centres undefined)", "outcome": "inactive"}
{"smiles": "C[C@@H]1CCO[C@H]2Cn3cc(C(=O)NCc4ccc(F)cc4F)c(=O)c(O)c3C(=O)N12", "outcome": "inactive"}
{"smiles": "CCCCCC=C(C)C(CC)CCO", "note": "(centres undefined)", "outcome": "inactive"}
{"smiles": "CCc1ccccc1", "outcome": "inactive"}
{"smiles": "[Li+]", "outcome": "inactive"}
{"smiles": "C[C@@H]1CC[C@@H](C(C)(C)O)[C@H](O)C1", "outcome": "inactive"}
{"smiles": "CC(C)O", "outcome": "inactive"}
{"test": "CCTE_Mundy_HCI_Cortical_Synap_Neur_Matur_NeuriteLength: CCTE's Synaptogenesis and Neurite Maturation Assay in rat cortical cells for Neurite Length, Mundy Lab (AID 2284214)", "in_short": "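Cultures of rat primary cortical cells received chemical at DIV 7 and were fixed at DIV 12, after glial arrest with AraC at DIV 5. Neurite length was measured by automated imaging of MAP2 immunofluorescence.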"}
{"smiles": "BrC1CC(Br)CC(Br)CC(Br)CC(Br)CC(Br)C1", "note": "(centres undefined)", "AC50": "4.04 µM (active)"}
{"smiles": "CC(CNC(=S)[S-])NC(=S)[S-].[Zn+2]", "note": "(centres undefined)", "AC50": "50 µM (active)"}
{"smiles": "CC(=O)N[C@@H](CC(=O)O)C(=O)O", "outcome": "inactive"}
{"smiles": "CC(C)c1nn(C(=O)NC(C)(C)C)c(=O)n1N", "outcome": "inactive"}
{"smiles": "Cc1[nH]n(C)c(=O)c1C(=O)c1ccc(C(F)(F)F)cc1S(C)(=O)=O", "outcome": "inactive"}
{"smiles": "F", "outcome": "inactive"}
{"smiles": "[O]=[V]([OH])([OH])[OH]", "AC50": "27 µM (active)"}
{"smiles": "CCCCCC(C)(CC)C(=O)NC", "note": "(centres undefined)", "outcome": "inactive"}
{"smiles": "C[C@@H]1CCO[C@H]2Cn3cc(C(=O)NCc4ccc(F)cc4F)c(=O)c(O)c3C(=O)N12", "outcome": "inactive"}
{"smiles": "CN(C)CCCn1cc(C2=C(c3c[nH]c4ccccc34)C(=O)NC2=O)c2ccccc21", "outcome": "inactive"}
{"smiles": "CCCCCC=C(C)C(CC)CCO", "note": "(centres undefined)", "outcome": "inactive"}
{"smiles": "CCc1ccccc1", "outcome": "inactive"}
{"smiles": "C[C@@H]1CC[C@@H](C(C)(C)O)[C@H](O)C1", "outcome": "inactive"}
{"smiles": "CC(C)O", "outcome": "inactive"}
{"test": "CCTE_Mundy_HCI_Cortical_Synap_Neur_Matur_NeuriteSpotCountPerNeuron: CCTE's Synaptogenesis and Neurite Maturation Assay in rat cortical cells for Neurite Spot Count per Neuron Count, Mundy Lab (AID 2284215)", "in_short": "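Synapse density is scored as synaptophysin spots along neurites per neuron in fixed rat cortical neurons, measured at DIV 12 after chemical dosing at DIV 7. DMSO is the negative control and activity baseline.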"}
{"smiles": "BrC1CC(Br)CC(Br)CC(Br)CC(Br)CC(Br)C1", "note": "(centres undefined)", "AC50": "3.23 µM (active)"}
{"smiles": "CC(CNC(=S)[S-])NC(=S)[S-].[Zn+2]", "note": "(centres undefined)", "AC50": "50 µM (active)"}
{"smiles": "CC(=O)N[C@@H](CC(=O)O)C(=O)O", "outcome": "inactive"}
{"smiles": "CC(C)c1nn(C(=O)NC(C)(C)C)c(=O)n1N", "outcome": "inactive"}
{"smiles": "Cc1[nH]n(C)c(=O)c1C(=O)c1ccc(C(F)(F)F)cc1S(C)(=O)=O", "outcome": "inactive"}
{"smiles": "F", "outcome": "inactive"}
{"smiles": "[O]=[V]([OH])([OH])[OH]", "AC50": "11.6 µM (active)"}
{"smiles": "CCCCCC(C)(CC)C(=O)NC", "note": "(centres undefined)", "outcome": "inactive"}
{"smiles": "C[C@@H]1CCO[C@H]2Cn3cc(C(=O)NCc4ccc(F)cc4F)c(=O)c(O)c3C(=O)N12", "AC50": "3.63 µM (active)"}
{"smiles": "CN(C)CCCn1cc(C2=C(c3c[nH]c4ccccc34)C(=O)NC2=O)c2ccccc21", "outcome": "inactive"}
{"smiles": "CCCCCC=C(C)C(CC)CCO", "note": "(centres undefined)", "outcome": "inactive"}
{"smiles": "CCc1ccccc1", "outcome": "inactive"}
{"smiles": "C[C@@H]1CC[C@@H](C(C)(C)O)[C@H](O)C1", "outcome": "inactive"}
{"smiles": "CC(C)O", "outcome": "inactive"}
